# Data: the supplement of paper PMC8975748
# Structures can show the parent of a compound that is named as a salt.
# Test system: Saccharomyces cerevisiae BY4741 SeMeCo community
# Assay: z-score of prototroph abundance vs DMSO median; higher = larger share of this subpopulation than in DMSO controls
# Conditions: 10 µM; 24 h; SM minimal medium; subpopulation (auxotrophy): Prototroph
# Method: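 Fluorescent four-plasmid SeMeCo (self-establishing metabolically cooperating S. cerevisiae BY4741 community; plasmids pH-mRuby2, pL-mWasabi, pU-eCFP, pM-TagRFP657) was grown 24 h in minimal SM medium with each Selleck FDA-approved drug at 10 µM in 384-well plates. Cells were fixed and imaged by high-content confocal microscopy. For each auxotrophic subpopulation (and the prototroph), a z-score gives the deviation from the DMSO vehicle-control population median.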
row,SMILES,z-score of prototroph abundance
1,CN(C)C(=O)Oc1ccc[n+](C)c1 [Pyridostigmine Bromide],-0.27
2,CN1[C@@H]2C[C@@H](OC(=O)[C@H](CO)c3ccccc3)C[C@H]1[C@@H]1O[C@@H]12 [Scopolamine HBr trihydrate],0.7
3,CC(C)(O)C(Cl)(Cl)Cl [Chlorobutanol],-0.27
4,C=CC[C@]1(O)CC[C@H]2[C@@H]3CCC4=CC(=O)CCC4=C3C=C[C@@]21C [Altrenogest],0.56
5,CN(C)C(=O)Oc1cccc([N+](C)(C)C)c1 [Neostigmine Bromide],0.27
6,COc1ccc2[nH]cc(CCN)c2c1 [5-Methoxytryptamine],-0.96
7,COc1ccc(C(CN(C)C)C2(O)CCCCC2)cc1 (stereo not given) [Venlafaxine],0.19
8,CC[N+](C)(CC)CCOC(=O)C(O)(c1ccccc1)c1ccccc1 [Methylbenactyzine Bromide],1.09
9,C=C(C)[C@H]1Cc2c(ccc3c2O[C@@H]2COc4cc(OC)c(OC)cc4[C@@H]2C3=O)O1 [Rotenone (Barbasco)],-0.73
10,O=C(O[C@H]1C[N+]2(CCCOc3ccccc3)CCC1CC2)C(O)(c1cccs1)c1cccs1 [Aclidinium Bromide],-0.31
11,CN1C(=O)COc2c(C(=O)NC3CN4CCC3CC4)cc(Cl)cc21 (stereo not given) [Azasetron HCl],0.42
12,C[C@@H]1O[C@@H](O[C@H]2C[C@@H](O)[C@]3(CO)[C@H]4[C@H](O)C[C@]5(C)[C@@H](C6=CC(=O)OC6)CC[C@]5(O)[C@@H]4CC[C@]3(O)C2)[C@H](O)[C@H](O)[C@H]1O [Ouabain],0.81
13,CN(C)[C@@H]1C(=O)C(C(N)=O)=C(O)[C@@]2(O)C(=O)C3=C(O)c4c(O)cccc4[C@@](C)(O)[C@H]3C[C@@H]12 [Tetracycline HCl],-0.24
14,N[C@@H]1C[C@H]1c1ccccc1 [Tranylcypromine (2-PCPA) HCl],0.44
15,O=C(O[C@H]1C[C@H]2CC[C@@H](C1)[N+]21CCCC1)C(O)(c1ccccc1)c1ccccc1 [Trospium chloride],0.42
16,Nc1ccncc1 [4-Aminopyridine],-0.05
17,CN[C@@H]1[C@@H](O)[C@@H](O[C@@H]2[C@@H](O)[C@H](O[C@H]3O[C@H](CN)CC[C@H]3N)[C@@H](N)C[C@H]2N)OC[C@]1(C)O.CN[C@@H]1[C@@H](O)[C@@H](O[C@@H]2[C@@H](O)[C@H](O[C@H]3O[C@H]([C@@H](C)N)CC[C@H]3N)[C@@H](N)C[C@H]2N)OC[C@]1(C)O.CN[C@@H]1[C@@H](O)[C@@H](O[C@@H]2[C@@H](O)[C@H](O[C@H]3O[C@H]([C@@H](C)NC)CC[C@H]3N)[C@@H](N)C[C@H]2N)OC[C@]1(C)O [Gentamicin Sulfate],0.63
18,NC(=O)CN1CCCC1=O [Piracetam],-1.9
19,CC(C)N(CCC(C(N)=O)(c1ccccc1)c1ccccn1)C(C)C (stereo not given) [Disopyramide],-0.35
20,CN(C)[C@@H]1C(=O)C(C(N)=O)=C(O)[C@@]2(O)C(=O)C3=C(O)c4c(O)cccc4[C@@](C)(O)[C@H]3[C@H](O)[C@@H]12 [Oxytetracycline Dihydrate],0.77

row,SMILES,z-score of prototroph abundance
1,COc1ccc(C(CN(C)C)C2(O)CCCCC2)cc1 (stereo not given) [Venlafaxine HCl],0
2,CN[C@@H]1[C@@H](O)[C@@H](O[C@@H]2[C@@H](O)[C@H](O[C@H]3O[C@H]([C@@H](C)O)[C@@H](O)[C@H](O)[C@H]3N)[C@@H](N)C[C@H]2N)OC[C@]1(C)O [Geneticin (G418 Sulfate)],0.1
3,CCCN1C[C@H](CSC)C[C@@H]2c3cccc4[nH]cc(c34)C[C@H]21 [Pergolide Mesylate],0.88
4,O=[N+]([O-])C(Br)(CO)CO [Bronopol],-0.24
5,CC(=O)O[C@H]1C[C@@H]2CC[C@@H]3[C@H](CC[C@@]4(C)[C@H]3C[C@H]([N+]3(C)CCCCC3)[C@@H]4OC(C)=O)[C@@]2(C)C[C@@H]1[N+]1(C)CCCCC1 [Pancuronium dibromide],0.97
6,Cc1cc(C(C#N)c2ccc(Cl)cc2)c(Cl)cc1NC(=O)c1cc(I)cc(I)c1O (stereo not given) [Closantel],0
7,CC[C@@]1(O)C(=O)OCc2c1cc1n(c2=O)Cc2cc3ccccc3nc2-1 [Camptothecin],0.34
8,O=c1cccc2n1C[C@@H]1CNC[C@H]2C1 [Cytisine],0.46
9,CNC1CC(N)C(O)C(OC2OC(CO)C(O)C3OC4(OC(C(N)CO)C(O)C(O)C4O)OC23)C1O (stereo not given) [Hygromycin B],0.64
10,COC(=O)C1=CCCN(C)C1 [Arecoline HBr],-0.55
11,CN(C)[C@@H]1C(=O)C(C(N)=O)=C(O)[C@@]2(O)C(=O)C3=C(O)c4c(O)cccc4[C@@](C)(O)[C@H]3[C@H](O)[C@@H]12 [Oxytetracycline (Terramycin)],-0.34
12,C=C[C@H]1CN2CC[C@H]1C[C@H]2[C@H](O)c1ccnc2ccccc12 [Cinchonidine],-0.41
13,C[N+](C)(C)CCCCCCCCCC[N+](C)(C)C [Decamethonium Bromide],0.58
14,CCN(C)C(=O)Oc1cccc([C@H](C)N(C)C)c1 [Rivastigmine Tartrate],0.28
15,CCCCCCCCCCCCCCCC[n+]1ccccc1 [Cetylpyridinium Chloride],-12.7
16,C#C[C@]1(O)C=C[C@H]2[C@@H]3CCC4=CC(=O)CC[C@@H]4[C@H]3CC[C@@]21CC [Gestodene],0.59
17,Cn1cc(C2=C(c3cn(C4CCN(Cc5ccccn5)CC4)c4ccccc34)C(=O)NC2=O)c2ccccc21,0.73
18,C[N+]12CCC(CC1)C(OC(=O)C(O)(c1ccccc1)c1ccccc1)C2 (stereo not given) [Clidinium Bromide],0.13
19,C[C@H]1O[C@H](O[C@H]2[C@H](O)[C@@H](O)[C@@H](O)[C@H](O)[C@@H]2O)[C@@H](N)C[C@@H]1NC(=N)C(=O)O [Kasugamycin hydrochloride],0.23
20,C[N+]1(C)[C@@H]2C[C@@H](OC(=O)[C@H](CO)c3ccccc3)C[C@H]1[C@@H]1O[C@@H]12 [Methscopolamine],-0.68
